The list is not random: actives were taken first. Their share in the collection is about 2.8%.
SNCA expr inh = Primary qHTS assay for inhibitors of alpha-synuclein gene (SNCA) expression | HEK-293 SNCA-luciferase knock-in, luminescence, 24 h | Potency, µM (titrated, usually from 57.2 µM), usual class: inhibitors | actives 0.17% (n = 140,000) | AID 1671194, 2021; note: nearly all actives have a fitted effect of over 45% in size
HEK293 viab = GF-AFC viability counterscreen for inhibitors of alpha-synuclein gene (SNCA) expression; Potency, µM (top dose mostly 57.1 µM), usual class: cytotoxic; AID 1671193, 2021; actives 0.12% (n = 150,000); HEK-293-SNCA-luc viability, GF-AFC fluorescence, 24 h; note: nearly all actives have a fitted effect of over 30% in size
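Cytotoxicity counterscreen: after 24 h compound treatment of genome-edited SNCA-luciferase HEK-293 cells, live-cell protease substrate GF-AFC read by fluorescence after 30 min; activity scaled between DMSO (0%) and medium-only (-100%), curves Hill-fitted.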
KDM5B inhibitor = Primary screen for KDM5B Histone Demethylases FDH-coupled qHTS | Lysine-specific demethylase 5B (Homo sapiens), Q9UGL1 | Potency, µM (top dose mostly 57.7 µM), actives largely listed as inhibitors | actives 2.6% (n = 220,000) | KDM5B demethylase, FDH-coupled NADH fluorescence (FDH is formaldehyde dehydrogenase); note: nearly all actives have a fitted effect of over 70% in size
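Inhibition is measured as reduced NADH fluorescence generation from FDH coupling to formaldehyde release. Truncated KDM5BΔAP at 200 nM final acts on H3K4me3 peptide (12.5 µM in substrate mix) in pH 7.5 HEPES buffer with Tween-20, 30 min, room temperature.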
IP6K1 inhibitor = Primary qHTS assay for small molecule inhibitors of Inositol hexaphosphate kinase 1 (IP6K1) | actives 0.81% (n = 140,000) | activity change, % (series mostly up to about 58 µM) | IP6K1 kinase, ADP-Glo luminescence, 2 h; hits give low values; in the data active = activity change below about -25%
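ADP-Glo luminescence measures ADP made by human IP6K1 during a 2 h RT reaction with ATP/IP6 (mix at 1.3 mM/130 uM); top library doses 57.5 and 19.1 uM final.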
Each line names hits and unclear results; the compound was inactive in the other large screens. Unless noted, calls come from the whole dose curve; as a rule, active = well fitted curve in the direction sought with a large enough effect; inconclusive = small, poorly fitted or top-dose-only effect, or another doubt; inactive = no such curve, though single readings can be large; an effect the other way counts as inactive or inconclusive.

COc1cc(F)ccc1-c1cc(C(=O)NCc2cnn(C)c2)c2c(c1)N(C)CCO2	KDM5B inhibitor 39.8µM
COc1ccc(-c2nccn3cc(C(=O)NCCN4CCCCC4)nc23)cc1	KDM5B inhibitor 20µM
O=C1CC(c2noc(-c3ccc4c(c3)OCO4)n2)CN1c1ccc(F)cc1 (stereo unspecified)	HEK293 viab inconclusive, KDM5B inhibitor 28µM
COCCN(C)C[C@@H]1CN(C(=O)c2ccc(-c3ccco3)cc2)C[C@@H]1CO	KDM5B inhibitor 32µM
CCNC(=O)COc1ncnc2c(Cl)cc(Cl)cc12	none (no result: SNCA expr inh, HEK293 viab, IP6K1 inhibitor)
CC(C)(C)c1nc(C(=O)N2CCOCC2)n2ccncc12	KDM5B inhibitor 89µM
CN1CC(=O)N(C2CCCNC2)Cc2c(NCCOc3ccccc3)ncnc21 (stereo unspecified)	KDM5B inhibitor 45µM
O=C(c1ccc(F)cc1)N1Cc2[nH]cnc2C[C@H]1c1nc(-c2ccc3c(c2)OCO3)no1	SNCA expr inh inconclusive, KDM5B inhibitor 40µM
Cc1cccc(-n2nc(-c3c(C)nc4scc(CC(=O)NC(C)C)n4c3=O)cc2C)c1C	KDM5B inhibitor 25µM
Cn1cccc1C(=O)N1CCc2nc3cc[nH]n3c(=O)c2C1	KDM5B inhibitor 32µM
Cc1ccccc1Cc1noc(-c2nc(-c3ccc4c(c3)OCO4)no2)n1	SNCA expr inh inconclusive, KDM5B inhibitor 28µM
COC(=O)c1cccc(NC(=O)C2CCCN(C(=O)c3ccc(OC)c4ccccc34)C2)c1 (stereo unspecified)	none (no result: SNCA expr inh, HEK293 viab, IP6K1 inhibitor)
Cc1noc(-c2ccc3c(c2)OCO3)c1C(=O)NCCCc1ccccc1	KDM5B inhibitor 25.1µM
CC(C)CCNC(=O)c1ccc(-c2nnc3ccc(NC(=O)C4CCC4)cn23)cc1	KDM5B inhibitor inconclusive
COc1ccc(-c2ccc(Cn3ccnc3)cn2)c2ccc(C)nc12	KDM5B inhibitor 25µM
O=C(O)c1cc(NS(=O)(=O)c2ccc(F)c(F)c2)ccc1Cl	none (no result: SNCA expr inh, HEK293 viab, IP6K1 inhibitor)
CN(C)C[C@@H]1CN(C)C[C@H]1NC(=O)c1ccccc1C(F)(F)F	none
O=c1c2nc(-c3cccnc3)ccc2ncn1-c1ccc(F)cc1F	none
O=C(CCc1nc2ccc(Cl)cc2[nH]1)N1CCc2c(nc3cc(-c4ccccc4)[nH]n3c2=O)C1	KDM5B inhibitor 32µM
CCOC(=O)c1ccc(Oc2coc3cc(OC(=O)c4ccccc4F)ccc3c2=O)cc1	none (no result: SNCA expr inh, HEK293 viab, IP6K1 inhibitor)
CCN(C)c1cccc(NC(=O)c2ccc3ccccc3n2)c1	none (no result: SNCA expr inh, HEK293 viab, IP6K1 inhibitor)
O=C(Nc1ccc2ncnc(N3CCCC3)c2c1)c1cccc(Br)c1	KDM5B inhibitor 31.6µM
CCC(CC)C(=O)N1CC[C@H]2NC(=O)N(c3ccc(C)cc3)C(=O)[C@H]21	none
Cc1noc(-c2ccn3c(CNC(=O)Cc4cccc(F)c4)nnc3c2)n1	KDM5B inhibitor 28µM
COc1ccc(-c2cc3nc4c(c(=O)n3[nH]2)CN(C(=O)CC(C)C)CC4)cc1	KDM5B inhibitor inconclusive
O=C(NCCc1ccc(Cl)cc1)c1nc(-c2ccccc2)c2ccccn12	KDM5B inhibitor 28µM
O=c1c2nc(Nc3cccc(F)c3)ccc2ncn1Cc1ccccc1	HEK293 viab inconclusive, KDM5B inhibitor inconclusive
CC1=C(C)C(=O)OC(C(C)C2CCC3C4C5OC5C5(O)CC(OC6OC(CO)C(OC7OC(C)C(O)C(O)C7O)C(O)C6O)CC(O)C5(C)C4CCC23C)C1 (stereo unspecified)	none (no result: SNCA expr inh, KDM5B inhibitor)
C#CCNC(=O)C[C@@H]1CCN(C(=O)Nc2cccc(C(=O)OCC)c2)C[C@@H]1CC	KDM5B inhibitor 15.8µM
COCCN1CCC(CN(Cc2ccncc2)C(=O)c2cnco2)CC1	none
Cc1ccsc1C(=O)NC1CCN(c2cc(-c3ccc(Cl)cc3)[nH]n2)C1 (stereo unspecified)	KDM5B inhibitor inconclusive
CN(C(=O)c1c(Cl)c2ccccc2n1C)c1ccccc1	none (no result: SNCA expr inh, HEK293 viab, IP6K1 inhibitor)

Bioassay records as filed in PubChem BioAssay.
